Molecular target: CHRNA1
Experiment: pooled miR-30 sensor sort-seq; sequence = guide strand
Conditions: shRNA
Note: reference of the scale not given here.

Q: TACTTCATCCACATTGATGAGC was tested. Which sensor-assay potency score (higher = more potent) did it give?
A: Its sensor-assay potency score (higher = more potent) is -0.906.

Q: With ATTGATGAGCTGTATCAGCTGC as the sequence, how does the sensor-assay potency score (higher = more potent) read?
A: Its sensor-assay potency score (higher = more potent) is 0.306.

Q: With TAACACGTTTGATAAGTGCGAG as the sequence, how does the sensor-assay potency score (higher = more potent) read?
A: Its sensor-assay potency score (higher = more potent) is -0.52.

Molecular target: CHRNE
Experiment: as above
Conditions: shRNA

Q: Which sensor-assay potency score (higher = more potent) does the source give for TAGTGGTGAGAGTCTCCTCTTT here?
A: The sensor-assay potency score (higher = more potent) was -0.541.

Q: How did the sensor-assay potency score (higher = more potent) turn out when TGTGTCGATGTCGATCTTGTTG was run?
A: Its sensor-assay potency score (higher = more potent) is -0.832.

Q: Which sensor-assay potency score (higher = more potent) does the source give for TTTTCCAGCACAATCTCTGGCA here?
A: Its sensor-assay potency score (higher = more potent) is -0.449.

Q: With ATGACGAAAATAAGGAACCTGC as the sequence, how does the sensor-assay potency score (higher = more potent) read?
A: Its sensor-assay potency score (higher = more potent) is -1.05.

Q: With TTGATGGTCTTGCCGTCGTTGT as the sequence, how does the sensor-assay potency score (higher = more potent) read?
A: Its sensor-assay potency score (higher = more potent) is -1.26.

Q: With ATCTTGTTGATGGTCTTGCCGT as the sequence, how does the sensor-assay potency score (higher = more potent) read?
A: The sensor-assay potency score (higher = more potent) was -1.25.
